Paper PMC7862700, “An all-to-all approach to the identification of sequence-specific readers for epigenetic DNA modifications on cytosine”

Biological target: CRX (Homo sapiens, UniProt O43186 1-299)
Experiment: DAPPL (digital affinity profiling via proximity ligation, sequencing); 10 mM Tris-HCl pH 7.5, 50 mM NaCl, 1 mM DTT, 4% glycerol, room temperature, 30 min; GST-TFs on glutathione beads, 16-mer random dsDNA library, 0.1% formaldehyde crosslink after washing; high values mean tight binding
Details: protein: recombinant; tags: N-terminal GST; dsDNA, one strand shown
How it was run: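 Pools of DNA-barcoded human transcription factors, expressed in yeast as GST fusions on glutathione beads and combined with a tag-only sample, were incubated with 200 nmole of a 16-mer random double-stranded DNA library. Incubation took 30 min at room temperature in Tris/NaCl/DTT/glycerol buffer and was followed by washing, 0.1% formaldehyde crosslinking, proximity ligation (BsaI/T4 ligase, 1 h, 37 °C), PCR amplification and sequencing on an Illumina NextSeq500. Binding signal is the ratio of a hexamer's read frequency for a factor to its frequency for the tag-only sample.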

CRX, sequence (O43186 whole entry): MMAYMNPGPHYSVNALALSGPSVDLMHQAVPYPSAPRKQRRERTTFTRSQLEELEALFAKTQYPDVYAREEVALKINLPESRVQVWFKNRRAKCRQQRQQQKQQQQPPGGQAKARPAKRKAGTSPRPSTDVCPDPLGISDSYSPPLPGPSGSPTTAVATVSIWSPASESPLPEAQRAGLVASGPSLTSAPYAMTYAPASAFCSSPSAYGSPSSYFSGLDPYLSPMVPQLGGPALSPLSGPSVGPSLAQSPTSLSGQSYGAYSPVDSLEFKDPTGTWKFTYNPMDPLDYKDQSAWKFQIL

| Sequence | binding signal |
| --- | --- |
| AATGAA | 1.03 fold enrichment (6-mer frequency, TF over GST control) |
| CTCGTA | 1.38 fold enrichment (6-mer frequency, TF over GST control) |
| CCGACT | 1.45 fold enrichment (6-mer frequency, TF over GST control) |
| TTGCTG | 1.26 fold enrichment (6-mer frequency, TF over GST control) |
| CACCTT | 1.1 fold enrichment (6-mer frequency, TF over GST control) |
| TCGAAT | 1.38 fold enrichment (6-mer frequency, TF over GST control) |
| ATAGTT | 1.1 fold enrichment (6-mer frequency, TF over GST control) |
| ATCCCG | 1.67 fold enrichment (6-mer frequency, TF over GST control) |
| CTTTAC | 1.51 fold enrichment (6-mer frequency, TF over GST control) |
| TAATCC | 7.84 fold enrichment (6-mer frequency, TF over GST control) |
| CGGCTT | 1.95 fold enrichment (6-mer frequency, TF over GST control) |
| AATCAT | 1.39 fold enrichment (6-mer frequency, TF over GST control) |
| TTAAAT | 2.92 fold enrichment (6-mer frequency, TF over GST control) |
| TTACTG | 1.84 fold enrichment (6-mer frequency, TF over GST control) |
| GGATTT | 2.47 fold enrichment (6-mer frequency, TF over GST control) |
| CTACAA | 1.04 fold enrichment (6-mer frequency, TF over GST control) |
| ATCTAC | 1.5 fold enrichment (6-mer frequency, TF over GST control) |
| ATCCAA | 1.63 fold enrichment (6-mer frequency, TF over GST control) |
| GACCTA | 1.07 fold enrichment (6-mer frequency, TF over GST control) |
| ATTACG | 2.19 fold enrichment (6-mer frequency, TF over GST control) |

| Sequence | binding signal |
| --- | --- |
| AATTCT | 1.79 fold enrichment (6-mer frequency, TF over GST control) |
| TTCATC | 1.28 fold enrichment (6-mer frequency, TF over GST control) |
| AGCTCA | 1.45 fold enrichment (6-mer frequency, TF over GST control) |
| TAATCG | 2.89 fold enrichment (6-mer frequency, TF over GST control) |
| ATTGCT | 1.17 fold enrichment (6-mer frequency, TF over GST control) |
| CTCCCT | 1.36 fold enrichment (6-mer frequency, TF over GST control) |
| CGACCT | 1.21 fold enrichment (6-mer frequency, TF over GST control) |
| CTCATC | 1.32 fold enrichment (6-mer frequency, TF over GST control) |
| TGACAA | 1.05 fold enrichment (6-mer frequency, TF over GST control) |
| CCTGAA | 1.22 fold enrichment (6-mer frequency, TF over GST control) |
| TTTACG | 1.62 fold enrichment (6-mer frequency, TF over GST control) |
| ATTAGC | 2.83 fold enrichment (6-mer frequency, TF over GST control) |
| CGAGCA | 1.04 fold enrichment (6-mer frequency, TF over GST control) |
| CCTATT | 1.67 fold enrichment (6-mer frequency, TF over GST control) |
| ATTCCC | 1.57 fold enrichment (6-mer frequency, TF over GST control) |
| GCTGCT | 1.27 fold enrichment (6-mer frequency, TF over GST control) |
| TTGTAG | 1.13 fold enrichment (6-mer frequency, TF over GST control) |
| CTTTCA | 1.25 fold enrichment (6-mer frequency, TF over GST control) |
| AAATTA | 1.65 fold enrichment (6-mer frequency, TF over GST control) |
| TATGCC | 1.18 fold enrichment (6-mer frequency, TF over GST control) |
